Screening results from PubChem BioAssay.
USP17 block = inhibitors of human USP17 deubiquitinase. hit rate 6.5% among 47,000. purified USP17, Ub-rhodamine cleavage fluorescence, 3 h. inhibition, % at 50 µM. AID 1645855, 2021. Ubiquitin carboxyl-terminal hydrolase 17-like protein 5 (Homo sapiens), A8MUK1
Target sequence (A8MUK1 whole entry, looked up): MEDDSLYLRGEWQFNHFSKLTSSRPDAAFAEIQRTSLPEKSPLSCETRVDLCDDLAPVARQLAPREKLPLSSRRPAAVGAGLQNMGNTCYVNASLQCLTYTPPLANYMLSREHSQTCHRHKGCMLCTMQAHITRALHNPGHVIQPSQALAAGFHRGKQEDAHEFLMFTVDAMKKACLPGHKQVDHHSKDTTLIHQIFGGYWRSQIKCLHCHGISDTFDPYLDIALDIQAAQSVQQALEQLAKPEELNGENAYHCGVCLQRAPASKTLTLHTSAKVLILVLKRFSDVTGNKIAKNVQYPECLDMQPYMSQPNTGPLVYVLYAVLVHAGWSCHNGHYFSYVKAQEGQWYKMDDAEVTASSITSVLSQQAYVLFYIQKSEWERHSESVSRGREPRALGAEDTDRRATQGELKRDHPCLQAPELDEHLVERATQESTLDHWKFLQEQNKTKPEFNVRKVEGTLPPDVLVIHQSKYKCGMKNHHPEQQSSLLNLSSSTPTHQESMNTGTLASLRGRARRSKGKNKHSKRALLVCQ
USP28 block = inhibitors of human USP28 deubiquitinase; inhibition, % at 25 µM; hit rate 3% among 47,000; purified USP28, Ub-rhodamine cleavage fluorescence, 30 min; AID 1645857, 2021; Ubiquitin carboxyl-terminal hydrolase 28 (Homo sapiens), Q96RU2
USP30 block = inhibitors of human USP30 deubiquitinase. Ubiquitin carboxyl-terminal hydrolase 30 (Homo sapiens), Q70CQ3. purified USP30, Ub-rhodamine cleavage fluorescence. inhibition, % at 25 µM. hit rate 5.3% among 47,000
USP8 inh = inhibitors of human USP8 deubiquitinase; Ubiquitin carboxyl-terminal hydrolase 8 (Homo sapiens), P40818; purified USP8, Ub-rhodamine cleavage fluorescence, 30 min; inhibition, % at 20 µM; hit rate 4.2% among 47,000; AID 1645853, 2021
A number is an active result. Compounds with a hit are over-represented: about 14% of the library has one in this group of screens. No stated cut-off is given here; in the data, active means inhibition above about 30%; inactive means the rest.

What do the screens show for `Cn1c(NC(=O)c2ccccc2Cl)c(-c2ccccn2)c(=O)c2ccccc21`?
USP17 block: inactive; USP28 block: inactive; USP30 block: inactive; USP8 inh: inactive

What do the screens show for `C[C@@H]1O[C@@H](O[C@H]2[C@H](O[C@H]3[C@H](O[C@H]4CC[C@@]5(C)[C@@H](CC[C@]6(C)[C@@H]5CC=C5[C@@H]7CC(C)(C)CC(=O)[C@]7(C)CC[C@]56C)[C@@]4(C)CO)O[C@H](C(=O)O)[C@@H](O)[C@@H]3O)OC[C@@H](O)[C@@H]2O)[C@H](O)[C@H](O)[C@H]1O`?
USP17 block: 31.5; USP28 block: 48.9; USP30 block: 52.9; USP8 inh: inactive

Results for CCNc1cc(N2CCCC(CCC(=O)NCc3cccc(C)c3)C2)ncn1 (stereo not given) ?
USP17 block: inactive; USP28 block: inactive; USP30 block: inactive; USP8 inh: inactive

What do the screens show for `COc1c2n(c3ccccc13)[C@@]1(O)C(=O)N(C)C(=O)[C@@]1(O)c1c-2n(C)c2ccc(Cl)cc12`?
USP17 block: 59; USP28 block: 42; USP30 block: inactive; USP8 inh: inactive

How did CCc1ccccc1NC(=O)CSc1nnc(-c2cnccn2)n1Cc1ccco1 do in these assays?
USP17 block: inactive; USP28 block: inactive; USP30 block: inactive; USP8 inh: inactive

How did CCC1(C)Cc2c(sc3nc(SCC(C)C)nc(N)c23)CO1 (stereo not given) do in these assays?
USP17 block: inactive; USP28 block: inactive; USP30 block: inactive; USP8 inh: inactive

Results for Cc1nc(-c2ccccc2F)sc1C(=O)Nc1cccnc1 ?
USP17 block: 54; USP28 block: inactive; USP30 block: inactive; USP8 inh: inactive

Results for CCOC(=O)c1ccccc1NC(=O)Cc1c(C)n(C(=O)c2ccc(Cl)cc2)c2ccc(OC)cc12 ?
USP17 block: inactive; USP28 block: inactive; USP30 block: inactive; USP8 inh: inactive

Results for O=C(Nc1ccc(CN2CCOCC2)cc1)c1cc2cc(Br)ccc2o1 ?
USP17 block: inactive; USP28 block: 47; USP30 block: inactive; USP8 inh: inactive

How did CN(C)[C@@H]1[C@@H](O)[C@H](Oc2cccc(F)c2)C[C@H]1NC(=O)c1ccnn1C do in these assays?
USP17 block: inactive; USP28 block: inactive; USP30 block: inactive; USP8 inh: inactive

What do the screens show for `Cc1cccc(NC(=O)c2ccc(N3CCCC3)nn2)c1`?
USP17 block: inactive; USP28 block: inactive; USP30 block: 31.8; USP8 inh: inactive

What do the screens show for `O=C(Cc1ccc(F)cc1)NCC(=O)N1CCC2(CC1)NCCc1[nH]cnc12`?
USP17 block: inactive; USP28 block: inactive; USP30 block: inactive; USP8 inh: inactive

Results for C/C(=C\Cc1c(O)cc(C)c(C=O)c1O)CC[C@@]1(C)[C@H](C)CCC(=O)[C@@H]1C ?
USP17 block: 49.8; USP28 block: inactive; USP30 block: inactive; USP8 inh: inactive

Results for CCCCCCCCCCCCCCCc1cc(O)cc(O)c1 ?
USP17 block: 30; USP28 block: inactive; USP30 block: inactive; USP8 inh: inactive

What do the screens show for `CCCCCCCCCc1cc(OC(=O)c2c(CCCCCCCCC)cc(O)cc2O[C@@H]2O[C@H](CO)[C@@H](O)[C@H](O)[C@H]2O)cc(O)c1C(=O)O`?
USP17 block: 100.3; USP28 block: 100.6; USP30 block: 104.1; USP8 inh: 94.8

How did CCc1ccc(NC(=O)Cc2nnc3cc(-c4nc(C)no4)ccn23)cc1 do in these assays?
USP17 block: 55; USP28 block: 30; USP30 block: inactive; USP8 inh: 84

Results for O=C(NC1CCCC1)N1CC[C@H]2CO[C@H](CNc3ncccn3)[C@H]2C1 ?
USP28 block: inactive; USP30 block: inactive; USP8 inh: inactive

How did Cc1ccc(C)c(NC(=O)C(Sc2nnc(C)n2Cc2ccccc2)c2ccccc2)c1 (stereo not given) do in these assays?
USP28 block: inactive; USP30 block: 30; USP8 inh: inactive

Results for CCOC(=O)C1(Cc2cc(-c3cccc(F)c3)no2)CCN(Cc2ccccc2O)CC1 ?
USP17 block: inactive; USP28 block: inactive; USP30 block: inactive; USP8 inh: inactive

Results for CCc1ccc(C2c3c(-c4cc(C)cc(C)c4O)n[nH]c3C(=O)N2Cc2cccnc2)cc1 (stereo not given) ?
USP17 block: inactive; USP28 block: inactive; USP30 block: inactive; USP8 inh: 74

How did COc1ccccc1CNC(=O)Cn1cnc2c(-c3ccccc3)csc2c1=O do in these assays?
USP17 block: inactive; USP28 block: inactive; USP30 block: 32.8; USP8 inh: 69.7

What do the screens show for `Cc1cccc(NC(=O)c2cc(-c3ccc(C)c(C)c3O)n[nH]2)c1`?
USP17 block: 87.5; USP28 block: inactive; USP30 block: 76.0; USP8 inh: 80.8

How did O=C(NCc1nnc(SC/C=C/c2ccccc2)o1)c1ccccc1F do in these assays?
USP17 block: inactive; USP28 block: inactive; USP30 block: inactive; USP8 inh: inactive

Results for CC1(C)CC(=O)[C@]2(C)CC[C@]3(C)C(=CC[C@@H]4[C@@]5(C)CC[C@H](O)[C@](C)(CO)[C@@H]5CC[C@]43C)[C@@H]2C1 ?
USP17 block: inactive; USP28 block: inactive; USP30 block: inactive; USP8 inh: inactive

How did Cc1nn2c(CNS(=O)(=O)c3ccccc3F)c(C)nc2s1 do in these assays?
USP17 block: inactive; USP28 block: inactive; USP30 block: inactive; USP8 inh: inactive

What do the screens show for `COc1ccc(NC(=O)c2cccc(-c3noc(C4CCC4)n3)c2)c(OC)c1`?
USP17 block: inactive; USP28 block: inactive; USP30 block: inactive; USP8 inh: inactive

How did CCCCc1nc(SCC(=O)Nc2ccc(OC)cc2)c2c3c(sc2n1)COC(C)(C)C3 do in these assays?
USP17 block: inactive; USP28 block: inactive; USP30 block: inactive; USP8 inh: inactive

How did COc1ccc(OC)c(NC(=O)c2cc(Cl)ccc2OC)c1 do in these assays?
USP17 block: 62; USP28 block: inactive; USP30 block: inactive; USP8 inh: inactive

How did COc1ccc(-c2csc3ncnc(NCCCN4CCOCC4)c23)cc1 do in these assays?
USP17 block: inactive; USP28 block: inactive; USP30 block: inactive; USP8 inh: inactive

How did Cc1ccccc1CNC(=O)C1CCN(C2=NS(=O)(=O)c3ccccc32)CC1 do in these assays?
USP17 block: inactive; USP28 block: inactive; USP30 block: 32; USP8 inh: inactive

What do the screens show for `CC(C)(C)C(=O)Nc1cccc(C(=O)Nc2ccc3c(c2)OCCCO3)c1`?
USP17 block: inactive; USP28 block: inactive; USP30 block: inactive; USP8 inh: inactive

How did CCN(CC)c1ncc2c(n1)CCC(C(=O)N1CCCC1)C2 (stereo not given) do in these assays?
USP17 block: inactive; USP28 block: 45.0; USP30 block: inactive; USP8 inh: inactive

How did O=C(CN1C(=O)c2ccccc2Sc2ccc(C(=O)N3CCCC3)cc21)Nc1ccccc1Cl do in these assays?
USP17 block: 52; USP28 block: 38; USP30 block: inactive; USP8 inh: inactive

Results for COc1ccccc1NS(=O)(=O)c1ccc(C(=O)NCc2ccc(S(N)(=O)=O)cc2)cc1 ?
USP17 block: inactive; USP28 block: inactive; USP30 block: inactive; USP8 inh: inactive

How did CN(C)c1cccc(C(=O)Nc2cc(-c3ccccn3)no2)c1 do in these assays?
USP28 block: inactive; USP30 block: inactive; USP8 inh: inactive

Results for Cc1cccc(NC(=O)CSc2ccc(-n3cnc(-c4ccccc4)c3)nn2)c1 ?
USP17 block: inactive; USP28 block: inactive; USP30 block: 60.9; USP8 inh: inactive

What do the screens show for `COc1cc(Cl)ccc1C(=O)Nc1cccc(-n2cnnn2)c1C`?
USP17 block: 82.3; USP28 block: inactive; USP30 block: 46.7; USP8 inh: inactive

How did O=C(NCCCc1nc2ccccc2n1Cc1c(Cl)cccc1Cl)c1ccco1 do in these assays?
USP17 block: 74.1; USP28 block: 47.0; USP30 block: inactive; USP8 inh: inactive
